For 41 compounds, inhibition results are on record in PubChem BioAssay AID1362 (SRMLSC, 2008).

The assay can be described thus: growth inhibition of WT strain, primary screen, mitochondrial fusion inhibitor project, WT and mutant strains, chemical genetic (AID 1362). The following applies: mitochondrial fusion phenotypic screen, at 10 µM.
The mark [1] stands for this setting: WT strain, growth inhibition, stronger effect = higher value.

In all, about 190,000 compounds went through this assay and about 4,000 (2.1%) were called active. Cut-off read from the data, not from the text of the source: active = inhibition above about 58%; inactive = the rest, inconclusive results apart; tested in S. cerevisiae. The full list was thinned out, with actives kept by preference.

The inhibition is the relative decrease from the control value, in per cent. With `Cc1cc(C)c2nc(NC(=O)c3ccc4c(c3)OCO4)sc2c1`, the inhibition runs as follows: under setting [1], 14.1% (inactive); (mutant strain inhibition) -21.7%.

In the case of `CN1CCNC(=O)C1CC(=O)NCCC1=CCCCC1` (configuration not stated), the inhibition reads like this: under setting [1], 13.1% (inactive); (mutant strain inhibition) 9.2%.

With `CCOc1ccc(NC(=O)CCC(=O)N/N=C/c2ccc([N+](=O)[O-])s2)cc1`, the inhibition by setting is: under setting [1], 60.3% (active); (mutant strain inhibition) 17.2%.

Consider `CCCC1CCC(=NNC(=S)NCCc2ccccc2)CC1` (configuration not stated), for which the inhibition reads like this: under setting [1], 66.8% (active); (mutant strain inhibition) 40.1%.

For the compound `Cc1nc(-c2ccc(Cl)cc2)sc1C(=O)CBr`, the inhibition is 29.8% (inactive) under setting [1] and 16% (mutant strain inhibition).

With `COc1ccc(NC(=O)C(Br)C(C)C)cc1` (configuration not stated), the inhibition reads like this: under setting [1], -7.51% (inactive); (mutant strain inhibition) 2.44%.

Regarding `CC1(C)CC2CC(C)(CN2c2ncnc3ccc(Br)cc23)C1` (configuration not stated), the inhibition under setting [1] is 64.4% (active) and the inhibition (mutant strain inhibition) worked out at 47.6%.

For the compound `CC(=O)c1cnc(-c2ccccc2)s1`, the inhibition was 3.8% (inactive) under setting [1] and -4.54% (mutant strain inhibition).

Consider `CCCCCCOC(=O)NCC(O)c1ccccc1` (configuration not stated), for which the inhibition reads like this: under setting [1], -6.62% (inactive); (mutant strain inhibition) -10.2%.

As for `O=C(Cc1ccccc1)NNC(=O)C1CCN(c2ncccn2)CC1`, the inhibition under setting [1] was -17.4% (inactive) and the inhibition (mutant strain inhibition) is -9.74%.

Turning to `CCN1CCN(C(C(=O)NC2CCCC2)c2cc3c(cc2[N+](=O)[O-])OCO3)CC1` (configuration not stated), the inhibition runs as follows: under setting [1], 2.26% (inactive); (mutant strain inhibition) -2.37%.

In the case of `S=C(c1ccc(-c2ccccc2)o1)N1CCCCC1`, the inhibition under setting [1] was 43.1% (inactive) and the inhibition (mutant strain inhibition) was 35.3%.

Turning to `CO/N=C/c1cn(-c2ccc(Cl)cc2)nn1`, the inhibition was -5.72% (inactive) under setting [1] and -2.58% (mutant strain inhibition).

On to `COc1cccc(-c2cnc(OC(C)(C)C)nc2OC(C)(C)C)c1`, for which the inhibition runs as follows: under setting [1], 84.1% (active); (mutant strain inhibition) 27.8%.

For `COc1cccc(C(=O)N2CCCC(CCC(=O)NCc3ccc(F)c(F)c3)C2)c1` (configuration not stated), the inhibition is, setting by setting: under setting [1], -18.6% (inactive); (mutant strain inhibition) 0.91%.

As to `CCc1ccccc1N1C(=O)C2C3CC(=O)C(c4ccccc43)C2C1=O` (configuration not stated), the inhibition by setting is: under setting [1], 5.26% (inactive); (mutant strain inhibition) 3.48%.

Take `COCCN(C(=O)c1ccccc1F)c1c(N)n(Cc2ccccc2)c(=O)[nH]c1=O`: the inhibition was 4.27% (inactive) under setting [1] and 0.13% (mutant strain inhibition).

For the compound `O=C(Nc1ccc(F)cc1)N1CCN(c2ccc(F)cc2)CC1`, the inhibition was -9.94% (inactive) under setting [1] and -0.68% (mutant strain inhibition).

Take `CCCNC(=O)c1ccccc1NC(=O)CSCc1ccc(OC)cc1`: the inhibition is, setting by setting: under setting [1], 72.9% (active); (mutant strain inhibition) 19.6%.

Regarding `Cc1cccc(C2=N/C(=C/c3cccs3)C(=O)O2)c1`, the inhibition is, setting by setting: under setting [1], -7.49% (inactive); (mutant strain inhibition) 9.32%.

In the case of `CCOc1ccc(/C=C(/NC(=O)c2ccccc2)C(=O)NCCC(=O)O)cc1`, the inhibition was -9.33% (inactive) under setting [1] and 4.17% (mutant strain inhibition).

On to `COC(=O)C1C(=O)NCC1c1ccc(C)cc1` (configuration not stated), for which the inhibition reads like this: under setting [1], 19.4% (inactive); (mutant strain inhibition) 13.7%.

Take `Cc1ccc(SCCC(=O)Nc2cc(C)on2)cc1`: the inhibition under setting [1] is 10.3% (inactive) and the inhibition (mutant strain inhibition) is -8.98%.

As to `CSc1ccc(/C=N/N2CCN(Cc3ccccc3Cl)CC2)cc1`, the inhibition runs as follows: under setting [1], 43.5% (inactive); (mutant strain inhibition) 23.8%.

Turning to `CCCCCC(=O)Nc1ccc(-c2cn3cccnc3n2)cc1`, the inhibition reads like this: under setting [1], 10.4% (inactive); (mutant strain inhibition) 10.5%.

For the compound `Cc1c(C(=O)N2CCCc3ccccc32)sc2nc(-c3ccccc3)cn12`, the inhibition is 9.55% (inactive) under setting [1] and 9.04% (mutant strain inhibition).

In the case of `CCOCCCNC(=S)N1CCC(NC(=O)C2CCCCC2)CC1`, the inhibition under setting [1] was 6.14% (inactive) and the inhibition (mutant strain inhibition) came out at 2.16%.

On to `OCC1(CCc2ccccc2)CCN(Cc2ccc3nsnc3c2)CC1`, for which the inhibition reads like this: under setting [1], 9.84% (inactive); (mutant strain inhibition) 25.4%.

With `COCCOCCn1cnc2ccccc21`, the inhibition is, setting by setting: under setting [1], -10.3% (inactive); (mutant strain inhibition) -7.09%.

`COCCC(=O)Nc1ccc2c(c1)CN(C(=O)CCOC)CC2`: the inhibition runs as follows: under setting [1], -15.9% (inactive); (mutant strain inhibition) -11.2%.

Consider `CC(C)c1ccc2c(c1)c(SC(C)(C)C)c(CC(C)(C)C(=O)O)n2Cc1ccc(Cl)cc1`, for which the inhibition is 70.4% (active) under setting [1] and 23.5% (mutant strain inhibition).

As for `CCCCN(CC)CCCNC(=O)c1ccc(CSc2nc3ccncc3[nH]2)cc1`, the inhibition reads like this: under setting [1], 7.78% (inactive); (mutant strain inhibition) 7.15%.

For `N#Cc1c(N)nc2c(c1N)CC(C(F)(F)F)O2` (configuration not stated), the inhibition was -7.69% (inactive) under setting [1] and 1.1% (mutant strain inhibition).

Regarding `CCc1cccc2c(=O)c(C(=O)NCCCOC)c[nH]c12`, the inhibition under setting [1] was 4.61% (inactive) and the inhibition (mutant strain inhibition) stood at 8.59%.

In the case of `COc1ccc(C(=O)CN(C(=O)c2ccc(Cl)cc2)N2C(=O)c3ccccc3C2=O)cc1`, the inhibition is, setting by setting: under setting [1], 6.73% (inactive); (mutant strain inhibition) 27.8%.

Turning to `CCOC(=O)C1CCc2nc3ccccc3c(=O)n21` (configuration not stated), the inhibition under setting [1] is 96.7% (active) and the inhibition (mutant strain inhibition) is 18.1%.

Consider `N#Cc1cccc(Nc2c3c(nc4ccccc24)CCCC3)c1`, for which the inhibition was -0.59% (inactive) under setting [1] and 6.35% (mutant strain inhibition).

On to `OC(COc1ccccc1)Cn1cc(Br)cn1` (configuration not stated), for which the inhibition by setting is: under setting [1], 5.35% (inactive); (mutant strain inhibition) -3.45%.

For `Cc1nc(C)c(C(=O)N(c2ccc(C)c(C)c2)C(C(=O)NCc2ccco2)c2ccccc2)s1` (configuration not stated), the inhibition runs as follows: under setting [1], 16.8% (inactive); (mutant strain inhibition) 9.51%.

Turning to `CCCc1noc2c1/C(=N\O)CCC2`, the inhibition is -2.57% (inactive) under setting [1] and -4.14% (mutant strain inhibition).

Regarding `CCCCN(CC)CCNC(=O)CCNC(=O)Cn1ccc2ccccc2c1=O`, the inhibition is, setting by setting: under setting [1], -12.2% (inactive); (mutant strain inhibition) 5.97%.
